From PubChem BioAssay (NCI)
The panel holds about 83,000 compounds, 20% with a hit somewhere; the sample as a whole holds those more often.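 How to read the values: 0–100, growth inhibition (40 = 60% inhibited); 0, no net growth; -100 to 0, cell death (-40 = 40% of starting cells died; -100 = all dead).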 Activity calls are given as the source filed them. The calls were made as follows: active = growth percent below 10; inactive = the rest.

Tests used:
Assay in all cases: NCI-60 one-dose screen, 48 h (100 = growth as untreated, 0 = no growth, -100 = all killed)
Settings in all cases: 10 µM unless noted
DU-145 prostate = tested on: DU-145 prostate
K-562 leukemia = tested on: K-562 leukemia
MALME-3M melanoma = tested on: MALME-3M melanoma
MDA-MB-231 breast = tested on: MDA-MB-231 breast
RXF 393 renal = tested on: RXF 393 renal
SF-268 CNS = tested on: SF-268 CNS
SF-295 CNS = tested on: SF-295 CNS
SF-539 CNS = tested on: SF-539 CNS
UACC-257 melanoma = tested on: UACC-257 melanoma
M14 melanoma = tested on: M14 melanoma
HCT-15 colon = tested on: HCT-15 colon
HT29 colon = tested on: HT29 colon
SNB-75 CNS = tested on: SNB-75 CNS
SNB-19 CNS = tested on: SNB-19 CNS
U251 CNS = tested on: U251 CNS
PC-3 prostate = tested on: PC-3 prostate
SK-MEL-5 melanoma = tested on: SK-MEL-5 melanoma
UACC-62 melanoma = tested on: UACC-62 melanoma
LOX IMVI melanoma = tested on: LOX IMVI melanoma
SK-MEL-28 melanoma = tested on: SK-MEL-28 melanoma

Measured: growth

NC(N)=NS(=O)(=O)c1ccc(N=Nc2c(N)nn(-c3ccc([N+](=O)[O-])cc3[N+](=O)[O-])c2N)cc1
inactive: DU-145 prostate 107% | K-562 leukemia 87.4% | MALME-3M melanoma 106% | MDA-MB-231 breast 102% | RXF 393 renal 89% | SF-268 CNS 100% | SF-295 CNS 108% | SF-539 CNS 95% | UACC-257 melanoma 103% | M14 melanoma 102% | HCT-15 colon 99.9% | HT29 colon 105% | SNB-75 CNS 94.7% | SNB-19 CNS 99.8% | U251 CNS 99.9% | PC-3 prostate 92.8% | SK-MEL-5 melanoma 99% | UACC-62 melanoma 95.2% | LOX IMVI melanoma 97.2% | SK-MEL-28 melanoma 109%

Nc1nc(=O)n([C@H]2C[C@H](O)[C@@H](CO)O2)cc1C=O
inactive: DU-145 prostate 71.7% | K-562 leukemia 97.2% | MALME-3M melanoma 114% | MDA-MB-231 breast 85.1% | RXF 393 renal 103% | SF-268 CNS 110% | SF-295 CNS 103% | SF-539 CNS 100% | UACC-257 melanoma 115% | M14 melanoma 105% | HCT-15 colon 107% | HT29 colon 101% | SNB-75 CNS 122% | SNB-19 CNS 106% | U251 CNS 106% | PC-3 prostate 45% | SK-MEL-5 melanoma 101% | UACC-62 melanoma 106% | LOX IMVI melanoma 106% | SK-MEL-28 melanoma 108%

CCCCCCNC(=O)Oc1ccc(/C(=C(/C)c2ccc(OC)cc2)c2ccc(OCCN3CCCCCC3)cc2)cc1
inactive: DU-145 prostate 47.8% | SF-268 CNS 60.3% | SNB-75 CNS 76.8% | SNB-19 CNS 39.2% | U251 CNS 19.6% | PC-3 prostate 24.5% | SK-MEL-5 melanoma 61.2%
active: K-562 leukemia 2.71% | MALME-3M melanoma -34.9% | MDA-MB-231 breast 6.27% | RXF 393 renal -8.34% | SF-295 CNS -41.3% | SF-539 CNS -59% | UACC-257 melanoma 9.09% | M14 melanoma -63.5% | HCT-15 colon -39.1% | HT29 colon -34% | UACC-62 melanoma 5.76% | LOX IMVI melanoma -94.2% | SK-MEL-28 melanoma -36.1%

O=C(CCCCCCNC(=O)C(O)(O)C(F)(F)F)Nc1ncc(-c2ccc(Br)cc2)s1
active: DU-145 prostate 3.81% | RXF 393 renal -52.8% | SF-268 CNS 1.89% | SF-295 CNS -29.3% | UACC-257 melanoma 9.48% | M14 melanoma 8.94% | HCT-15 colon 3.85% | HT29 colon 1.78% | SNB-19 CNS 2.52% | U251 CNS -35.4% | SK-MEL-5 melanoma -70.3% | UACC-62 melanoma -52.1% | LOX IMVI melanoma -89.7% | SK-MEL-28 melanoma 3.46%
inactive: K-562 leukemia 11.8% | MALME-3M melanoma 19.9% | MDA-MB-231 breast 19.7% | SF-539 CNS 12.1% | SNB-75 CNS 35.9% | PC-3 prostate 10.5%

NS(=O)(=O)c1ccc(Nc2nc(N/N=C/c3ccc4c(c3)OCO4)nc(Nc3ccccc3)n2)cc1
inactive: DU-145 prostate 41% | K-562 leukemia 33.2% | MALME-3M melanoma 58.6% | MDA-MB-231 breast 59.6% | RXF 393 renal 22.4% | SF-268 CNS 42.6% | SF-295 CNS 64.5% | SF-539 CNS 16.7% | UACC-257 melanoma 84.6% | M14 melanoma 38.7% | HCT-15 colon 82.7% | HT29 colon 40.2% | SNB-75 CNS 53.6% | SNB-19 CNS 55.8% | U251 CNS 55.4% | PC-3 prostate 59.1% | SK-MEL-5 melanoma 54.3% | UACC-62 melanoma 78.4% | LOX IMVI melanoma 26.7% | SK-MEL-28 melanoma 67.5%

Cn1cc(-c2nc(N)nnc2-c2c[nH]c3ccc(Br)cc23)c2cc(F)ccc21
inactive: DU-145 prostate 96.4% | K-562 leukemia 56.4% | MALME-3M melanoma 94.2% | MDA-MB-231 breast 90.2% | RXF 393 renal 93.6% | SF-268 CNS 86.9% | SF-295 CNS 106% | SF-539 CNS 95.1% | UACC-257 melanoma 109% | M14 melanoma 102% | HCT-15 colon 77.2% | HT29 colon 104% | SNB-75 CNS 79.9% | SNB-19 CNS 88% | U251 CNS 97.8% | PC-3 prostate 87.2% | SK-MEL-5 melanoma 91.5% | UACC-62 melanoma 91.7% | LOX IMVI melanoma 92.3% | SK-MEL-28 melanoma 101%

O=C(CCCCCCNC(=O)C(O)(O)C(F)(F)F)Nc1ncc(-c2ccccc2)s1
active: DU-145 prostate 3.28% | RXF 393 renal -48.5% | SF-268 CNS 1.35% | SF-295 CNS -35.1% | HCT-15 colon 2.35% | HT29 colon 4.15% | SNB-19 CNS 6.24% | U251 CNS -62.6% | SK-MEL-5 melanoma -67.2% | UACC-62 melanoma -76.6% | LOX IMVI melanoma -78.2% | SK-MEL-28 melanoma -19.6%
inactive: K-562 leukemia 11.7% | MALME-3M melanoma 13.6% | MDA-MB-231 breast 15.9% | SF-539 CNS 13.9% | UACC-257 melanoma 20.8% | M14 melanoma 14.3% | SNB-75 CNS 35.1% | PC-3 prostate 22.7%

N/C(=N\C(N)=N\c1nc2ccccc2s1)c1ccc(Cl)cc1
inactive: DU-145 prostate 85.4% | K-562 leukemia 86.9% | MALME-3M melanoma 90.3% | MDA-MB-231 breast 79.5% | RXF 393 renal 92.6% | SF-268 CNS 93% | SF-295 CNS 44.5% | SF-539 CNS 95.4% | UACC-257 melanoma 105% | M14 melanoma 87.6% | HCT-15 colon 37.1% | HT29 colon 98.4% | SNB-75 CNS 99.1% | SNB-19 CNS 84% | U251 CNS 26.8% | PC-3 prostate 43.9% | SK-MEL-5 melanoma 99.7% | UACC-62 melanoma 81.9% | LOX IMVI melanoma 20.8% | SK-MEL-28 melanoma 95.5%
